12-LOX inh: ALOX12 (human) lipoxygenase inhibition | purified 12hLO, xylenol orange hydroperoxide absorbance | Potency, µM (top dose mostly 108 µM), without a hit: top-dose activity change, negative = inhibition, usual class: inhibitors | 580,000 tested, 1.1% active | AID 1671190
Target sequence (P18054 whole entry, looked up): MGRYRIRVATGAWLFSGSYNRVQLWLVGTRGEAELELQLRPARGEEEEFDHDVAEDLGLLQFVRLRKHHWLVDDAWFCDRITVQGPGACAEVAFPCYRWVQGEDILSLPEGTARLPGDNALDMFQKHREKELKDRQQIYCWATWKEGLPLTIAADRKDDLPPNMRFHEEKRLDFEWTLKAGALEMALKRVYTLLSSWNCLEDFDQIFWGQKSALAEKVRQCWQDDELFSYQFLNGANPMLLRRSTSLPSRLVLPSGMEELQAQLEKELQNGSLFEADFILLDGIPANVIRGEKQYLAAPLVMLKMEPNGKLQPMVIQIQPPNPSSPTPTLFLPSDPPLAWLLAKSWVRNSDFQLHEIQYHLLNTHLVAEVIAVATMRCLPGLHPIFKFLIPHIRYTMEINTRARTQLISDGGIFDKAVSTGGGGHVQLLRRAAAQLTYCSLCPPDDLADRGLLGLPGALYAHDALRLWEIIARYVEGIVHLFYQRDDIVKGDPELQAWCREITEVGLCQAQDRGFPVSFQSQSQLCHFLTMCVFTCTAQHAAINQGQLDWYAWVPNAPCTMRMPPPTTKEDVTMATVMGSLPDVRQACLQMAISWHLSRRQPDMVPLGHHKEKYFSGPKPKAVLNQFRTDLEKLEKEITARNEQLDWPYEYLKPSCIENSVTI
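Purified human 12hLO at 150 nM in 25 mM Hepes, 0.01% Triton X-100, pH 7.0, preincubated 15 min at room temperature with compound. Reaction started with 40 uM arachidonic acid, 30 min at room temperature. Hydroperoxide measured by Fe-xylenol orange, 573/405 nm absorbance ratio.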
PLK1 PBD inh: PLK1 (human) polo-box domain binding inhibition; P53350; Plk1 PBD binding of FITC phosphopeptide, fluorescence polarization; Potency, µM, without a hit: max response, negative = inhibition, hits mostly inhibitors; 360,000 tested, 2.8% active; note: series mostly up to about 57 µM; nearly all actives have a fitted effect of over 65% in size
VDR inh: blocks the human vitamin D receptor | P11473 | VDR-SRC2-3 peptide fluorescence polarization, 2 h | Potency, µM, inactives show max response, negative = inhibition, actives largely listed as inhibitors | 400,000 tested, 0.93% active | AID 504847
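Compounds are added to VDR with labelled SRC2-3 coactivator peptide and held 2 h at room temperature. Inhibition of the VDR–peptide interaction is then read as a change in fluorescence polarization.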
KAT2A inh: blocks human GCN5L2 histone acetyltransferase; Q92830; AID 504327; GCN5L2 HAT assay, ThioGlo1 CoA-SH fluorescence; Potency, µM (top dose mostly 58.9 µM), inactives show at the highest dose activity change, negative = inhibition, actives largely listed as inhibitors; 390,000 tested, 0.21% active
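GCN5L2 (20nM final) in 50mM HEPES, 0.1mM EDTA pH 7.5, 0.01% Tween-20 was preincubated 15 min at room temperature with compound, then given ThioGlo1 (50uM), H3(1-25) peptide (75uM) and acetyl-CoA (70uM); CoA-thiol fluorescence (Ex340/Em540) was read at 0 and 20 min.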
* hit, by the source's call; ? = inconclusive; . = no result given; [ ] = remark or other dose. A selection: hits, their analogues and other compounds. The true share with any hit is near 3%. Calls come from the whole dose curve; as a rule, active = well fitted curve in the direction sought with a large enough effect; inconclusive = small, poorly fitted or top-dose-only effect, or another doubt; inactive = no such curve, though single readings can be large; an effect the other way counts as inactive or inconclusive. % is set by controls: 0 for no effect and ±100 for the full control effect; potency is the fitted concentration of half-maximal effect.

SMILES | 12-LOX inh | PLK1 PBD inh | VDR inh | KAT2A inh
Cn1cnc([N+](=O)[O-])c1S(=O)(=O)Oc1cccc2ccccc12 | -26.9% | 8.44µM* | ? | .
CC1=C[C@@H](CNC(=O)c2cncnc2)[C@H](C(C)C)C[C@H]1Cc1nnc(-c2ccncc2)o1 | -6.9%[176 µM] | . | . | .
COc1ccc(-n2c(SCC(=O)Nc3nccs3)nnc2-c2ccccc2)cc1 | ? | 26.7µM* | -11.2% | 0.7%
CCNc1nc(NCC)n2c(SCC(=O)Nc3ccc(NC(C)=O)cc3)nnc2n1 | -18.2% | -4.7% | -4.1% | 4.2%
CCN(CC)C(=O)c1cc(Cl)ccn1 | ? | 11.9µM* | -20.6% | -4.2%
CCOc1cc(/C=C/c2cc(C(F)(F)F)[nH]c(=O)n2)ccc1O | ? | 0.4% | ? | -1.6%
CCc1ccccc1NC(=O)CNC(=O)Cn1c(=O)n(CC)c2ccccc21 | 17.4% | . | . | .
S=C(NCc1ccco1)Nc1ccc(Oc2ccccc2)cc1 | 44.7µM* | 16.8µM* | -14.4% | -8.0%
CCC(C)SSc1ncc[nH]1 (stereo not drawn) | 19.3µM* | . | . | .
CCOc1ccccc1CN1CCC2(CCN([S+](=O)([O-])c3cccs3)CC2)Oc2ccccc21 | -12.2% | . | . | .
CNC(=O)COc1cccc(N)c1 | 19.9% | . | . | .
CC(=O)c1cnc2nc(SCc3ccccc3)nn2c1C | 0.0% | 0.2% | -15.3% | -5.0%
O=C(Cn1nc(Cl)nc1Cl)c1ccc(F)cc1 | 2.5% | -3.3% | 5.7% | -1.9%
COC(=O)C1=C(C(=O)OC)C(c2ccc(OC)c(OC)c2)c2sc(=O)[nH]c2S1 (stereo not drawn) | ? | -9.5% | 79.4µM* | ?
COC(=O)C1=C(C(=O)OC)C(c2cc(Cl)ccc2O)c2sc(=O)[nH]c2S1 (stereo not drawn) | . | 9.47µM* | ? | -1.3%
NC(=O)NC(=O)COC(=O)c1sc2ccccc2c1Cl | -27.0% | 13.4µM* | ? | 0.8%
CC(C)NC(=O)NC1CC2(CCN(Cc3ccc(O)cc3)CC2)c2ccccc21 (stereo not drawn) | 5.0%[6.33 µM] | . | . | .
S=C(NCc1ccco1)Nc1ccc(Cl)c(Cl)c1 | 28.2µM* | -14.2% | -12.6% | -24.5%
O/N=C1\CCCCC1c1nccc2ccccc12 (stereo not drawn) | 5.6% | . | . | .
CCn1nc(C(=O)Nc2cccc(C)c2C(=O)OC)c2ccccc2c1=O | 9.5% | . | . | .
CC1CC2=C(NC(=S)NC2c2ccc(F)cc2)/C(=C/c2ccc(F)cc2)C1 (stereo not drawn) | 25.1µM* | ? | ? | -19.6%
CN(C)S(=O)(=O)c1cccc(S(=O)(=O)Nc2cccc(C#N)c2)c1 | 3.2% | . | . | .
CN=C1S/C(=C/c2cn(CC(=O)OC)c3ccccc23)C(=O)N1C | 28.2µM* | 0.0% | 1.4% | -11.1%
NC(=O)COC(=O)c1cc(-c2ccc(-c3ccccc3)cc2)nc2ccccc12 | -1.2% | . | . | .
C=CCOn1c(=O)c(-c2cc3ccccc3o2)[n+]([O-])c2ccccc21 | 0.0% | 29.9µM* | 2.8% | 1.3%
SMILES | 12-LOX inh | PLK1 PBD inh | VDR inh | KAT2A inh
COc1cc2nc(CN(C)CC(=O)Nc3ccc(F)cc3)[nH]c(=O)c2cc1OC | -38.7% | . | . | .
COc1ccccc1CNc1ncncc1-c1ccoc1 | ? | . | ? | -6.1%
Cc1ccc(SCCNC(=S)NC2CC2)cc1 | -52.3% | . | . | .
Cc1no[n+]([O-])c1COc1ccc(/C=C(\C#N)C(N)=O)cc1 | -10.2% | 21.2µM* | ? | -0.8%
CC(=O)NS(=O)(=O)c1ccc(N=c2ssc3c2-c2ccc(C)cc2NC3(C)C)cc1 | 15.8µM* | ? | -29.6% | -2.8%
CN(C1CCCCC1)S(=O)(=O)c1cccc(C#N)c1 | -3.5% | 23.8µM* | -5.8% | -7.8%
CCc1ccc2c(c1)-c1ccccc1S(=O)(=O)N2CC(=O)NCc1ccncc1 | 4.3% | . | . | .
NS(=O)(=O)c1ccc(NC(=O)NC2CCCCC2)cc1 | 20.6% | 0.5% | -0.8% | -3.2%
COc1ccc(S(=O)(=O)c2c(C)c(C)n(C(C)C)c2NC(=O)C2CCCO2)cc1 (stereo not drawn) | 15.8% | . | . | .
C[C@@]12C=Cc3occc3C1CC[C@@]13C[C@@H](CCC12)[C@@](O)(CO)C3 (stereo partly drawn) | . | . | 39.8µM* | 14.6%
O=C(O)C1(Cc2nc3ccccc3s2)CCCC1 | -20.5% | . | . | .

Compound activity as filed in PubChem BioAssay.
